Assay in all cases: DAPPL (digital affinity profiling via proximity ligation, sequencing); 10 mM Tris-HCl pH 7.5, 50 mM NaCl, 1 mM DTT, 4% glycerol, room temperature, 30 min; GST-TFs on glutathione beads, 16-mer random dsDNA library, 0.1% formaldehyde crosslink after washing; high values mean tight binding
Test [1] addresses T1, FEV (Homo sapiens, UniProt Q99581 1-238).
T1 sequence: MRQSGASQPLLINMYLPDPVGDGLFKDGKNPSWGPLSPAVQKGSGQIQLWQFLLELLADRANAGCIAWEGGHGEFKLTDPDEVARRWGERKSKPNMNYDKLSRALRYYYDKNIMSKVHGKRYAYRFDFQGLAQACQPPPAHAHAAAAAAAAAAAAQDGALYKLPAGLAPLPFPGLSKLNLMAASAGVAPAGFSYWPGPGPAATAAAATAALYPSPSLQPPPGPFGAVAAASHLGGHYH
The conditions noted are these: protein: recombinant; tags: N-terminal GST; dsDNA, one strand shown. The essentials: (§1)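 In yeast, human transcription factors were expressed with a GST fusion, then pulled down on glutathione beads and given DNA barcodes. Pooled with a tag-only sample, they were exposed to 200 nmole of a 16-mer random double-stranded DNA library (Tris/NaCl/DTT/glycerol buffer, room temperature, 30 min), washed, crosslinked with 0.1% formaldehyde, proximity-ligated using BsaI/T4 ligase for 1 h at 37 °C, PCR-amplified and read on an Illumina NextSeq500. Each hexamer's frequency of reads for a factor, divided by the matching frequency for the tag-only sample, gives the binding signal.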

Test [2] deals with ETV5 (Homo sapiens, UniProt P41161 1-510). To be noted: protein: recombinant; tags: N-terminal GST; dsDNA, one strand shown. The method in brief: as §1
ETV5, sequence (P41161 whole entry): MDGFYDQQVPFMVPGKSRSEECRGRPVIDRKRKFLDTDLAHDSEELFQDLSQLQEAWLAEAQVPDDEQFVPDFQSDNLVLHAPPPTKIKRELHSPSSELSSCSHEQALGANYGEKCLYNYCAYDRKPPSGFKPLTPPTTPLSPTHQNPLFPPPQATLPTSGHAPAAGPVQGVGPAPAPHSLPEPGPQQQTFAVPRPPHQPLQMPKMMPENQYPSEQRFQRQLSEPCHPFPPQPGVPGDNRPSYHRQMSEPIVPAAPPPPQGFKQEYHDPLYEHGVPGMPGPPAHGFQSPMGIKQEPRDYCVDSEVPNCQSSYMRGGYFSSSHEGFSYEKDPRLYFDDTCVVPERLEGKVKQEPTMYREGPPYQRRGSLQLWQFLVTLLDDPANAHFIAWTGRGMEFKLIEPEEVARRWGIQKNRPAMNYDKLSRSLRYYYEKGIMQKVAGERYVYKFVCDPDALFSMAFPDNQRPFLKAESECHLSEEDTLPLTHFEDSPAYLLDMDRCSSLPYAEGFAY
Test [3] concerns the target HSF1 (Homo sapiens, UniProt Q00613 1-529). To be noted: protein: recombinant; tags: N-terminal GST; chain copies: 3; dsDNA, one strand shown. The essentials:
as §1

Test [4] concerns the target T2, SPIC (Homo sapiens, UniProt Q8N5J4 1-248).
T2 sequence: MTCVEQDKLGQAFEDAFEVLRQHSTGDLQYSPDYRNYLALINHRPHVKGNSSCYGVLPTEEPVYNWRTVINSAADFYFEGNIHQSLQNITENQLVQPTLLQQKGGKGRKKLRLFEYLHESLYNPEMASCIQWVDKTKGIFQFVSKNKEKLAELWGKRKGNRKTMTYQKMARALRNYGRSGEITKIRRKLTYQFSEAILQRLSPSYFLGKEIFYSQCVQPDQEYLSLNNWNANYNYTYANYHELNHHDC
The conditions noted are these: protein: recombinant; tags: N-terminal GST; dsDNA, one strand shown. The essentials:
as §1

The target of test [5] is ELF4 (Homo sapiens, UniProt Q99607 1-663). To be noted: protein: recombinant; tags: N-terminal GST; dsDNA, one strand shown. The method in brief: as §1
ELF4, sequence (Q99607 whole entry): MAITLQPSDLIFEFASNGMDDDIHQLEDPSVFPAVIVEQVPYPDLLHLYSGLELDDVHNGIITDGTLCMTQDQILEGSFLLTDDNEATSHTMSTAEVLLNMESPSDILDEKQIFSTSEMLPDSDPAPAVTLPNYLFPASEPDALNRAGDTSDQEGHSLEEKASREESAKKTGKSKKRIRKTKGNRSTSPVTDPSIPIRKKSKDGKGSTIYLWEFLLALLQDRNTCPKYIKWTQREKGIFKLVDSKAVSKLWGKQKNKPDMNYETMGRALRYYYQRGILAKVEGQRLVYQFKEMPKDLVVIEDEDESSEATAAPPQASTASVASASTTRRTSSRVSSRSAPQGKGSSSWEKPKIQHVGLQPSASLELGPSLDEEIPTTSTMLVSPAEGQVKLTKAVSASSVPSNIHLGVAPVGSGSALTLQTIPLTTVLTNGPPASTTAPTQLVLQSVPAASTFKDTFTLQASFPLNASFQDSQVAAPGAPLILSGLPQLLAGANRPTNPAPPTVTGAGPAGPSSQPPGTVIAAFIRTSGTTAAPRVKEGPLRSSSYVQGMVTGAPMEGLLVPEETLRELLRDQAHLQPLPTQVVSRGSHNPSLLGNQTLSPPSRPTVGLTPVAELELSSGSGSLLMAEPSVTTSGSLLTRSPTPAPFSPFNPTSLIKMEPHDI
Test [6] deals with T3, ELK4 (Homo sapiens, UniProt P28324-2 1-405).
T3 sequence: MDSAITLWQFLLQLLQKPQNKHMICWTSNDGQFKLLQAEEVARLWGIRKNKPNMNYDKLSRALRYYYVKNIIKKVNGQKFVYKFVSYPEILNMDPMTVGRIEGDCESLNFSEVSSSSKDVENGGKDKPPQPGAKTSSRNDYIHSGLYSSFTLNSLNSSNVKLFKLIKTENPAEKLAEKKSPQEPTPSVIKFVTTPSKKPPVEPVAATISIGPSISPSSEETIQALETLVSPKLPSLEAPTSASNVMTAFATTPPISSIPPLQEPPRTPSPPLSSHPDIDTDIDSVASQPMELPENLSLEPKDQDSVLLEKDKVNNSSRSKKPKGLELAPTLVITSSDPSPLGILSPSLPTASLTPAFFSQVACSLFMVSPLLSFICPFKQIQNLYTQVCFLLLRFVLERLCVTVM
The conditions noted are these: protein: recombinant; tags: N-terminal GST; dsDNA, one strand shown. The method in brief: as §1

Test [7] deals with T4, ETV2 (Homo sapiens, UniProt O00321 1-342).
T4 sequence: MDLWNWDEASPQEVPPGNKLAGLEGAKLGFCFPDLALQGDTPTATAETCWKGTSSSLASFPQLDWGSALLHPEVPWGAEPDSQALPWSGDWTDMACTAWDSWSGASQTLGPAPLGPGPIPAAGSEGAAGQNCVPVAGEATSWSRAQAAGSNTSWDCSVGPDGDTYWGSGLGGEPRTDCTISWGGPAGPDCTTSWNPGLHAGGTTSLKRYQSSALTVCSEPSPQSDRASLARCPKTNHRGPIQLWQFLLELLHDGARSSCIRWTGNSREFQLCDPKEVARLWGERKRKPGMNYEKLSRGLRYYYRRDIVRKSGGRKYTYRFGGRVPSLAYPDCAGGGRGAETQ
The conditions noted are these: protein: recombinant; tags: N-terminal GST; dsDNA, one strand shown. The essentials: as §1

Test [8] deals with T5, ELF3 (Homo sapiens, UniProt P78545 1-371).
T5 sequence: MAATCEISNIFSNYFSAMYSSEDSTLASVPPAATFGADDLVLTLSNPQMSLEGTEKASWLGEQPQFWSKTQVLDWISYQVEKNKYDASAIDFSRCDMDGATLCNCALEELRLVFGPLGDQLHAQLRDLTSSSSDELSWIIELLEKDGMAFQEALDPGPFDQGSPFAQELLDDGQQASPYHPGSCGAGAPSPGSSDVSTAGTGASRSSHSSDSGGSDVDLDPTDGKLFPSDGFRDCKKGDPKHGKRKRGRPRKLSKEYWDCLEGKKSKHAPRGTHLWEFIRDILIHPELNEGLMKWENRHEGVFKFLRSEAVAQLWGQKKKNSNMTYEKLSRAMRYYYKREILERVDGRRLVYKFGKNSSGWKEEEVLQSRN
To be noted: protein: recombinant; tags: N-terminal GST; dsDNA, one strand shown. The essentials:
as §1

For test [9], the target named is CRX (Homo sapiens, UniProt O43186 1-299). The conditions noted are these: protein: recombinant; tags: N-terminal GST; dsDNA, one strand shown. The essentials:
as §1

Test [10] addresses ETV1 (Homo sapiens, UniProt P50549 1-477). The conditions noted are these: protein: recombinant; tags: N-terminal GST; dsDNA, one strand shown. The essentials:
as §1

In test [11] the target is T6, ERF (Homo sapiens, UniProt P50548 1-548).
T6 sequence: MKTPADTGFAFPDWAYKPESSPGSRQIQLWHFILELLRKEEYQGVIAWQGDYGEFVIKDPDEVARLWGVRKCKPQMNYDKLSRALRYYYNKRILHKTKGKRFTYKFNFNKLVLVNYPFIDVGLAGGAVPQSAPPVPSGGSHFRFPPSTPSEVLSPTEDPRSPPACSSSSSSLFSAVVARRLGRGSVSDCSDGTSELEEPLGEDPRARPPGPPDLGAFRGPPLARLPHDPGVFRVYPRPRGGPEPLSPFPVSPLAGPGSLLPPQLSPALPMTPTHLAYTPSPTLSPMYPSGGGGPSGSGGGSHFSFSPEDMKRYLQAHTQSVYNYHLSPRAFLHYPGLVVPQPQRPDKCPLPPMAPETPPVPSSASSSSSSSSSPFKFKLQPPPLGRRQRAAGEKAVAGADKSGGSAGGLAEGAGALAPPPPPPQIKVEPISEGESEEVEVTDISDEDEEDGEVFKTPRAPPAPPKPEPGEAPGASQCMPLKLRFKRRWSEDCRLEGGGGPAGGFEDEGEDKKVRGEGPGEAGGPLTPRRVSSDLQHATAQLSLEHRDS
To be noted: protein: recombinant; tags: N-terminal GST; dsDNA, one strand shown. The essentials:
as §1

The target of test [12] is T7, ETV3L (Homo sapiens, UniProt Q6ZN32 1-361).
T7 sequence: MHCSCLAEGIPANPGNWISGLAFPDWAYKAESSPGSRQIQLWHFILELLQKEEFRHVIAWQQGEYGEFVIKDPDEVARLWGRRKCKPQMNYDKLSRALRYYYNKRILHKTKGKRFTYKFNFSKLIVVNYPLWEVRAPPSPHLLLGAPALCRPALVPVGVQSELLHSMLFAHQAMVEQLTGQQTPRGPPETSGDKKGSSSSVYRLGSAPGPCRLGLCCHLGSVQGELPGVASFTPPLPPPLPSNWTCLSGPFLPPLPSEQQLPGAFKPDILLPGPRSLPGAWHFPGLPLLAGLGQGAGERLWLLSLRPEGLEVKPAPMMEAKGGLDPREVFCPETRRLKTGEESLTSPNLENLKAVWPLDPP
The conditions noted are these: protein: recombinant; tags: N-terminal GST; dsDNA, one strand shown. The method in brief:
as §1

In test [13] the target is T8, ETS2 (Homo sapiens, UniProt P15036 1-469).
T8 sequence: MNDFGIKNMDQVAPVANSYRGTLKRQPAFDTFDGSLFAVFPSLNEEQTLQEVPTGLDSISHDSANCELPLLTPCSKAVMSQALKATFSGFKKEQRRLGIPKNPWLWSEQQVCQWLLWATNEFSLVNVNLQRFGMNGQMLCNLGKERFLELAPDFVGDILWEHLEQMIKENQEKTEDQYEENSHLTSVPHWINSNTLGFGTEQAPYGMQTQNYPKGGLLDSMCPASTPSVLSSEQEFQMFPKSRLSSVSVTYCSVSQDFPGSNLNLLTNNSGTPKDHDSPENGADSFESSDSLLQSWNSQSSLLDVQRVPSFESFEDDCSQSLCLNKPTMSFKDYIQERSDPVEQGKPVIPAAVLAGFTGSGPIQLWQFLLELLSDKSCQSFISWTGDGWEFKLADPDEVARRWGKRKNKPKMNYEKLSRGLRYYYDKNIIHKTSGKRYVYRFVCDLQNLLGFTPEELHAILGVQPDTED
To be noted: protein: recombinant; tags: N-terminal GST; dsDNA, one strand shown. The essentials: as §1

Test [14] addresses T9, SPDEF (Homo sapiens, UniProt O95238 1-335).
T9 sequence: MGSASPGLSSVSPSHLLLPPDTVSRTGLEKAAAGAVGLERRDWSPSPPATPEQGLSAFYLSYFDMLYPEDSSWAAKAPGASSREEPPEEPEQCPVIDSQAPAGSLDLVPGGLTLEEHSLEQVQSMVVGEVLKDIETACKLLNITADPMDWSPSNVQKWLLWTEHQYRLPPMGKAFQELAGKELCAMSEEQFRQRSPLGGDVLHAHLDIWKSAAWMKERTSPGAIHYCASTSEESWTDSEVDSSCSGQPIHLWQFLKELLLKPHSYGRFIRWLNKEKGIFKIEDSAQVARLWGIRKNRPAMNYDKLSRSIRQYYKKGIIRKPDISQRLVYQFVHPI
To be noted: protein: recombinant; tags: N-terminal GST; dsDNA, one strand shown. The method in brief:
as §1

In test [15] the target is T10, ETV7 (Homo sapiens, UniProt Q9Y603 1-341).
T10 sequence: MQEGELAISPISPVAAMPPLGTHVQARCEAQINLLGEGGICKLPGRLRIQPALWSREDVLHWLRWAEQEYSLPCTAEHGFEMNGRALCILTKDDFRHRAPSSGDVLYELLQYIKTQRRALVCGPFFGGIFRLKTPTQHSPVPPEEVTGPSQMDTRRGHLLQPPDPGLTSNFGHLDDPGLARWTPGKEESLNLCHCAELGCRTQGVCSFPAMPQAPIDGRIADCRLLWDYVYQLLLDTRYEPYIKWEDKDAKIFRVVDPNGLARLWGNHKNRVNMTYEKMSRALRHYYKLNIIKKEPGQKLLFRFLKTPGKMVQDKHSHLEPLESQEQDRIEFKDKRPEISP
To be noted: protein: recombinant; tags: N-terminal GST; dsDNA, one strand shown. The essentials: as §1

For test [16], the target named is T11, ELF5 (Homo sapiens, UniProt Q9UKW6-2 1-255).
T11 sequence: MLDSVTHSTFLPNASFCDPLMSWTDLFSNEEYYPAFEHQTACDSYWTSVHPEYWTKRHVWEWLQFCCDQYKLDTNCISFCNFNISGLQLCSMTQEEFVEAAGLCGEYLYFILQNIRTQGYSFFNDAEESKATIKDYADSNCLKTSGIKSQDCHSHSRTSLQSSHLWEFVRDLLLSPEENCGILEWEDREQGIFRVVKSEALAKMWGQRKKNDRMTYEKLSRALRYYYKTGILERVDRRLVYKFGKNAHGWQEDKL
The conditions noted are these: protein: recombinant; tags: N-terminal GST; dsDNA, one strand shown. The essentials: as §1

Test [17] concerns the target T12, ETV3 (Homo sapiens, UniProt P41162-2 1-143).
T12 sequence: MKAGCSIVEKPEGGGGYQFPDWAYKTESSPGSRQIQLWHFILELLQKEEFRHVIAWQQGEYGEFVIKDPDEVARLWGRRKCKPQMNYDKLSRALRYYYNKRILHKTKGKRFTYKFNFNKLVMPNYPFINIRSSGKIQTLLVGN
To be noted: protein: recombinant; tags: N-terminal GST; dsDNA, one strand shown. The essentials: as §1

Test [18] has as its target ETV6 (Homo sapiens, UniProt P41212 1-452). To be noted: protein: recombinant; tags: N-terminal GST; dsDNA, one strand shown. The essentials:
as §1

ETV6, sequence (P41212 whole entry): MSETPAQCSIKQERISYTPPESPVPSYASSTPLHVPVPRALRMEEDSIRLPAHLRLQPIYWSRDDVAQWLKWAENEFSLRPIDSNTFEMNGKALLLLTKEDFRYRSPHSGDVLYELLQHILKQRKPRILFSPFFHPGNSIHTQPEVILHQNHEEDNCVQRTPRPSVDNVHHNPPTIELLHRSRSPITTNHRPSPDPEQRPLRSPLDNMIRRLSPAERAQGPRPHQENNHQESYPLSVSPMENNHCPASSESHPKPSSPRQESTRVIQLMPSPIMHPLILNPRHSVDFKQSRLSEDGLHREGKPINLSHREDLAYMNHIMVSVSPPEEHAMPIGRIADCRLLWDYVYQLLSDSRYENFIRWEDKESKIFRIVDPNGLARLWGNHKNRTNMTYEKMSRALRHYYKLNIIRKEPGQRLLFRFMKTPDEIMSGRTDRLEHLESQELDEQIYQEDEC
ETV1, sequence (P50549 whole entry): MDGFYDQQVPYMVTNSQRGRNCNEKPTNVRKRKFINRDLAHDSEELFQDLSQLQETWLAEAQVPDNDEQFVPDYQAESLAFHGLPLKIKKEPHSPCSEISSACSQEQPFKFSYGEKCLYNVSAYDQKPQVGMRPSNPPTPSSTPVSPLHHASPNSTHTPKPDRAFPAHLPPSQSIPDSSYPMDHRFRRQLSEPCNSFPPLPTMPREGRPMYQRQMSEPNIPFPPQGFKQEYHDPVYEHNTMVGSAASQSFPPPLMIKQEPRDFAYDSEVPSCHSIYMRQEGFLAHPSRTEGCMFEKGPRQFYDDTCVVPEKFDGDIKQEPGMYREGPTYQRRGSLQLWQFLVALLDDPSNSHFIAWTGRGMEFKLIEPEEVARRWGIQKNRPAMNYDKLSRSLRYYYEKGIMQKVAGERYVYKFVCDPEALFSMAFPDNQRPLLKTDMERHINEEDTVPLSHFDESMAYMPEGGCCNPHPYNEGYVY
HSF1, sequence (Q00613 whole entry): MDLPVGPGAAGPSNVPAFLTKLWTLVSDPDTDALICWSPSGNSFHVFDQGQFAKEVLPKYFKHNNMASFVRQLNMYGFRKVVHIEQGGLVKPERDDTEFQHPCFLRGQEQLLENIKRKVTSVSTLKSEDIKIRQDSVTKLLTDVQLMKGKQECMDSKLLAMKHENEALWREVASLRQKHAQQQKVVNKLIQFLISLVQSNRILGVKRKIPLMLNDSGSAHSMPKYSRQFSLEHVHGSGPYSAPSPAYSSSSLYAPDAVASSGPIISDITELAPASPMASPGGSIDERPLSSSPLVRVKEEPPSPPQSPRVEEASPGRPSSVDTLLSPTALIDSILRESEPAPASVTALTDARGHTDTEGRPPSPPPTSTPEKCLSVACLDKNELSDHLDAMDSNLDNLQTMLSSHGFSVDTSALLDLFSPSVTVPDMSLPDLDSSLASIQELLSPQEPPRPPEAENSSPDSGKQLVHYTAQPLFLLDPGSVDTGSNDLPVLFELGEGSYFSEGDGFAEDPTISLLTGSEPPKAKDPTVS
CRX, sequence (O43186 whole entry): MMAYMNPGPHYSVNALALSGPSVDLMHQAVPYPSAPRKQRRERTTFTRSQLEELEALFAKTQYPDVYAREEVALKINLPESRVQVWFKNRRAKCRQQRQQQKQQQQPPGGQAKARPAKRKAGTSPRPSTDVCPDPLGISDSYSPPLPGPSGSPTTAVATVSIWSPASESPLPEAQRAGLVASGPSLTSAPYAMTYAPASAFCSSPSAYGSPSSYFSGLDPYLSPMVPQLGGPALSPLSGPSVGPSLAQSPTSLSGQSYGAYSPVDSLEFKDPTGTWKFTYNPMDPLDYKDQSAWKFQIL

For ATCTAA, the binding signal in test [1] was 1.14 fold enrichment (6-mer frequency, TF over GST control); in test [2], 1.15 fold enrichment (6-mer frequency, TF over GST control); in test [3] it was 1.49 fold enrichment (6-mer frequency, TF over GST control); in test [4], 1.13 fold enrichment (6-mer frequency, TF over GST control); in test [5], 1.23 fold enrichment (6-mer frequency, TF over GST control); in test [6], 1.24 fold enrichment (6-mer frequency, TF over GST control). Also, the binding signal in [7] was 1.22 fold enrichment (6-mer frequency, TF over GST control); in test [8], 1.12 fold enrichment (6-mer frequency, TF over GST control); in test [9] it was 1.83 fold enrichment (6-mer frequency, TF over GST control); in test [10], 1.16 fold enrichment (6-mer frequency, TF over GST control); in test [11] it was 1.2 fold enrichment (6-mer frequency, TF over GST control); in test [12], 1.19 fold enrichment (6-mer frequency, TF over GST control). Further, the binding signal in [13] was 1.2 fold enrichment (6-mer frequency, TF over GST control); in test [14] it was 1.11 fold enrichment (6-mer frequency, TF over GST control); in test [15], 1.22 fold enrichment (6-mer frequency, TF over GST control); in test [16] it was 1.17 fold enrichment (6-mer frequency, TF over GST control); in test [17], 1.24 fold enrichment (6-mer frequency, TF over GST control); in test [18] it was 1.17 fold enrichment (6-mer frequency, TF over GST control).
